Compound activity as filed in PubChem.
HADH2 inhib: blocks human hydroxyacyl-CoA dehydrogenase type II. Potency, µM (top dose mostly 57.1 µM), usual class: inhibitors. recombinant HADH2, NADH fluorescence, beta-hydroxybutyryl-CoA. AID 886. Q99714. 3.4% of 73,000 active; further: nearly all actives have a fitted effect of over 60% in size
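Buffer 100 mM Tris-HCl pH 9.0/0.01% Tween-20; HADH2 20 nM; NAD+ 1 mM; beta-hydroxybutyryl-CoA 90 uM (all final). 15 min cpd preincubation, RT.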
PK Bst: modulators of Bacillus stearothermophilus pyruvate kinase | purified pyruvate kinase, luminescence ATP production; ribose 5-phosphate activator present at AC10 | Potency, µM | 1.2% of 51,000 active; in the data active means potency below about 11 µM; inconclusive means mostly about 12 µM to 25 µM;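 the screen sought inhibitors and activators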
ALOX15 inhib: 15-hLO (ALOX15) enzyme inhibition; 1.4% of 74,000 active; purified 15hLO-1, xylenol orange hydroperoxide absorbance; Potency, µM (series often up to 57.1 µM), most hits filed as inhibitors; P16050; AID 887; further: nearly all actives have a fitted effect of over 55% in size
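Compounds were preincubated 15 min at room temperature with 40 nM purified human enzyme (25 mM Hepes pH 7.5, 0.01% Triton X-100); 50 uM arachidonic acid reacted 6 min. Fe-xylenol orange detection, 30 min, absorbance ratio 573/405 nm.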
FLuc inh: blocks Photinus pyralis firefly luciferase activity; P08659; purified firefly luciferase, luminescence, 8 min; 2.2% of 72,000 active; Potency, µM (series often up to 57.1 µM), hits mostly inhibitors; further: nearly all actives have a fitted effect of over 40% in size
Target sequence (P08659 whole entry, looked up): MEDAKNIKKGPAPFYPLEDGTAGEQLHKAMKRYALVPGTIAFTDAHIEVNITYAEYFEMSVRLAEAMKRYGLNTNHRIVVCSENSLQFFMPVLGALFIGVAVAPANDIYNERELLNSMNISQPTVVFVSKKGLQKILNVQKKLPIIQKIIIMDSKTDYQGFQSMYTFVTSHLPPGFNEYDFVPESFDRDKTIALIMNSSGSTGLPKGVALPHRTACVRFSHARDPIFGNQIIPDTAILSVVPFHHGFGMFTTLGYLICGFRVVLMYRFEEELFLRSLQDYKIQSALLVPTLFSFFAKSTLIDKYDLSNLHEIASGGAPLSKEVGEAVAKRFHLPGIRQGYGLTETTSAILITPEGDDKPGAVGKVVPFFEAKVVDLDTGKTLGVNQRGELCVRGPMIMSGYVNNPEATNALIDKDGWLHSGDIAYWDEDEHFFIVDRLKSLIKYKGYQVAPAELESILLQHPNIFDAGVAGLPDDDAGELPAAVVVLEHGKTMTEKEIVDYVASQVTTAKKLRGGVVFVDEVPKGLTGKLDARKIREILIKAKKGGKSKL
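qHTS concentration-response profiling: light output of P. pyralis luciferase with luciferin and 10 uM ATP, imidazole buffer pH 7.2. Read by luminescence after 8-min room-temperature incubation.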
HSD17B inhib: inhibitors of human HSD17B10 dehydrogenase; Q99714; recombinant HSD17B10, NADH fluorescence kinetic; Potency, µM (titrated, usually from 57.1 µM), usual class: inhibitors; 7.6% of 75,000 active; AID 893;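 further: the protocol describes HADH2 (HSD17B10) and not the HSD17B4 of the title; nearly all actives have a fitted effect of over 70% in size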
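His-tagged E. coli-expressed HADH2 at 20 nM in 100 mM Tris-HCl pH 9.0 with 0.01 % Tween-20, preincubated 15 min with compound at room temperature. Reaction with 1 mM NAD+ and 90 uM beta-hydroxybutyryl coenzyme A; NADH fluorescence (360/450 nm) read kinetically over 4 min, last minus first point.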
ERK AVP inh: blocks ERK signaling stimulated by vasopressin. HEK293-V1b, vasopressin-stimulated pERK AlphaScreen. Potency, µM (highest dose often 57.5 µM), usual class: inhibitors. 0.99% of 72,000 active. AID 995; further: nearly all actives have a fitted effect of over 55% in size
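qHTS, compounds titrated on V1b-expressing HEK293 cells. Preincubation 30 min at 37C, vasopressin 25 nM for 5 min, lysis 10 min, bead incubation 5 hr at room temperature.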
Hits are given with their value; i = inactive; ? = inconclusive; nt = not tested or not shown; [ ] = remark or other dose. Rows were chosen to be rich in hits. Some 11% of all compounds tested hit in one or more screens of this group. Unless noted, the call rests on the fitted dose curve; in most records, active means well fitted curve in the direction sought with a large enough effect; inconclusive means small, poorly fitted or top-dose-only effect, or another doubt; inactive means no such curve, though single readings can be large; an effect the other way counts as inactive or inconclusive.

SMILES	HADH2 inhib	PK Bst	ALOX15 inhib	FLuc inh	HSD17B inhib	ERK AVP inh
Cn1c(=O)c(-c2cccs2)nc2cnc(OCc3ccccc3)nc21	i	nt	i	i[11.4 µM]	25µM	i
O=C(O)c1ccccc1NS(=O)(=O)c1ccc(Cl)c(Cl)c1	i	nt	i	nt	i	nt
Cc1ccc(S(=O)(=O)n2c3ccccc3c3nnc(C(=O)c4ccccc4)nc32)cc1	i[11.4 µM]	nt	i[11.4 µM]	i[11.4 µM]	i[11.4 µM]	i[11.5 µM]
Cc1ccc(S(=O)(=O)OC2CCN(C)CC2)cc1	i[11.4 µM]	nt	i[11.4 µM]	i[11.4 µM]	i[11.4 µM]	i[11.5 µM]
COc1ccc(COC(=O)N/N=C2/C[C@@H](O)[C@@H](O)[C@@H]3[C@@H]4C(=O)N(Cc5ccccc5)C(=O)[C@H]4CC[C@@H]23)cc1	i[11.4 µM]	nt	i[11.4 µM]	i[11.4 µM]	i[11.4 µM]	i[11.5 µM]
CCCNC(=O)OC[C@H]1O[C@@H](CCO/N=C2/[C@H]3O[C@@H]3[C@@H](O)[C@H]3[C@H]2CCn2c(=O)n(-c4ccccc4)c(=O)n23)C=C[C@@H]1Oc1ccc(OC)cc1	i[11.4 µM]	nt	i[11.4 µM]	i[11.4 µM]	i[11.4 µM]	i[11.5 µM]
O=C(c1cc(-c2ccccc2)nc2ccccc12)N1CCOCC1	i	nt	i	i	i	i
Cn1c(=O)c(CCc2ccccc2)nc2cnc(N3CCOCC3)nc21	i	nt	?	i[11.4 µM]	25µM	i
CCNc1ncc2nc(-c3cn(C)c4ccccc34)c(=O)n(Cc3cccs3)c2n1	i	nt	i	i[11.4 µM]	i	i
CCOC(=O)c1c(OCC)[nH]c2c1cc(O)c1ccccc12	2.51µM	nt	7.94µM	i	?	25.1µM
CCCCCCCCCCCCOCC1CO1 (configuration not stated)	i	nt	i	nt	i	i
COc1cccc(-c2noc(-c3cccnc3)n2)c1	i	nt	i	13µM	i	i
O=C(CSc1nnc(-c2ccccc2)o1)c1ccc2c(c1)OCCO2	i	i	i	i	i	i
COc1ccc2c3c(c(=O)oc2c1OCC(N)=O)CCCC3	i	?	i	i	16µM	i
CC(C)(CC(=O)Nc1ccccc1)C(=O)O	i[11.4 µM]	nt	i[11.4 µM]	i[11.4 µM]	i[11.4 µM]	i[11.5 µM]
CCOc1ccc(S(=O)(=O)Nc2ccccc2C(=O)NCc2ccco2)cc1	?	i	i	i	25µM	i
COc1ccc(C2CC(=O)N3C(=C2C#N)SCC3(O)c2ccccc2)cc1 (configuration not stated)	i	i	i	i	i	i
COC(=O)C1=C(C)NC2=C(C(=O)CCC2)C1c1cccs1 (configuration not stated)	i	i	i	i	31.6µM	i
Clc1ccccc1-c1nc(NCc2cccnc2)c2ccccc2n1	i	nt	i	i[2.29 µM]	i	?
C/C(=C\COc1cc(=O)[nH]c2ccccc12)CC[C@@H](O)C(C)(C)O	i	nt	nt	i[11.4 µM]	nt	nt
Cn1cccc1C(=O)NC(=O)CSc1cccc[n+]1[O-]	i	i	i	i	i	i
O=C(c1ccc2c(c1)OCCCO2)c1cccs1	i	nt	i	13µM	i	i
CC1=C/C(=N/O)C([C@H]2C=C(C)CC(C)(C)[C@@H]2O)C(C)(C)C1 (some centres not stated)	i[11.4 µM]	nt	i[11.4 µM]	i[11.4 µM]	i[11.4 µM]	i[11.5 µM]
COC(=O)c1ccc(CSc2nc(C(F)(F)F)c3c(c2C#N)CCC3)o1	?	i	20µM	i	25.1µM	?
c1nc2sc3c(c2c2nnnn12)CCC3	?	nt	i	i	32µM	i
SMILES	HADH2 inhib	PK Bst	ALOX15 inhib	FLuc inh	HSD17B inhib	ERK AVP inh
O=C(Cn1cnc2sc(-c3ccccc3)cc2c1=O)NCc1ccco1	i	nt	?	i	15.8µM	i
Cn1nc(C(=O)NCCN2CCOCC2)c2ccccc2c1=O	i	i	i	i	i	i
OC[C@@H](O)[C@@H](O)[C@@H](O)[C@@H](O)c1nc2ccc(Cl)cc2[nH]1	i[11.4 µM]	nt	i[11.4 µM]	i[11.4 µM]	i[11.4 µM]	i[11.5 µM]
CCC(=O)CC(NC(=O)OC)c1ccc(F)cc1 (configuration not stated)	i[11.4 µM]	nt	i[11.4 µM]	nt	i[11.4 µM]	i[11.5 µM]
O=C(Nc1ccc(N2CCCC2)cc1)c1cccc(F)c1	i	?	i	3.2µM	i	i
CCOc1ccc2nc(N3CCCC(C(=O)NCCCN4CCOCC4)C3)sc2c1 (configuration not stated)	?	nt	i	25.1µM	i	i
Cc1nc2nc3c(c(=O)n2[nH]1)CCC3	i	i	i	i	i	i
COc1ccc(N2CC(C(=O)Nc3ccc4c(c3)OCO4)CC2=O)cc1 (configuration not stated)	i	i	i	i	i	i
